# From PubChem BioAssay
# Most compounds without a hit are left out; they make up all but 1.2% or so of the library.
# gsp antag – antagonists of gsp mutant (McCune-Albright syndrome); gsp-mutant cells, cAMP HTRF, 30 min; Potency, µM (doses to about 76.9 µM), inactives show at the highest dose activity change, negative = inhibition, usual class: inhibitors; 340,000 compounds, 0.4% hits; AID 624288; calls by dose curve; cell line not stated here;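 also: intracellular cAMP measured with PDE inhibitor Ro 20-1724 present during compound exposure; potency is read from the fitted curve at half-maximal effect; % is scaled to controls: 0 for no effect and ±100 for the full control effect; nearly all actives have a fitted effect of over 65% in size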
#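 HTRF cAMP read-out (cAMP-d2 plus anti-cAMP antibody-K in lysis buffer, 30 min RT). Before lysis, cells are exposed to compounds with […] for 30 min at 37C in DPBS containing Ca/Mg, BSA and Tween 20.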
# pAkt inh – Akt phosphorylation inhibition; Neuro2A IGF-stimulated pAkt S473 HTRF, 20 min; hits give low values; activity change, % for hits at 50 µM; 360,000 compounds, 0.32% hits; in the data active = activity change below about -80%; inconclusive = mostly about -51% to -80%; also: % is scaled to controls: 0 for no effect and ±100 for the full control effect
#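 Neuro2A cells in DMEM with 0.5% FBS, overnight at 37 deg C, given compound at single 50 µM final, then IGF (6 nM final) for 20 min at 37 deg C. Lysed; phospho-Akt Ser473 by HTRF after 24 h, 665/615 ratio.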
# RXFP1 ag – activates the human relaxin receptor RXFP1 | Potency, µM (top dose mostly 57.5 µM), for the others: at the top dose activation, most hits filed as activators | 370,000 compounds, 0.3% hits | HEK293T-RXFP1 cAMP TR-FRET, 30 min; response scale: percent of porcine relaxin response, buffer zero | Q9HBX9; active = well fitted activation curve with a large enough effect; inconclusive = small, poorly fitted or top-dose-only effect; also: potency is read from the fitted curve at half-maximal effect; % is scaled to controls: 0 for no effect and ±100 for the full control effect; nearly all actives have a fitted effect of over 60% in size
# Target sequence (Q9HBX9 whole entry, looked up): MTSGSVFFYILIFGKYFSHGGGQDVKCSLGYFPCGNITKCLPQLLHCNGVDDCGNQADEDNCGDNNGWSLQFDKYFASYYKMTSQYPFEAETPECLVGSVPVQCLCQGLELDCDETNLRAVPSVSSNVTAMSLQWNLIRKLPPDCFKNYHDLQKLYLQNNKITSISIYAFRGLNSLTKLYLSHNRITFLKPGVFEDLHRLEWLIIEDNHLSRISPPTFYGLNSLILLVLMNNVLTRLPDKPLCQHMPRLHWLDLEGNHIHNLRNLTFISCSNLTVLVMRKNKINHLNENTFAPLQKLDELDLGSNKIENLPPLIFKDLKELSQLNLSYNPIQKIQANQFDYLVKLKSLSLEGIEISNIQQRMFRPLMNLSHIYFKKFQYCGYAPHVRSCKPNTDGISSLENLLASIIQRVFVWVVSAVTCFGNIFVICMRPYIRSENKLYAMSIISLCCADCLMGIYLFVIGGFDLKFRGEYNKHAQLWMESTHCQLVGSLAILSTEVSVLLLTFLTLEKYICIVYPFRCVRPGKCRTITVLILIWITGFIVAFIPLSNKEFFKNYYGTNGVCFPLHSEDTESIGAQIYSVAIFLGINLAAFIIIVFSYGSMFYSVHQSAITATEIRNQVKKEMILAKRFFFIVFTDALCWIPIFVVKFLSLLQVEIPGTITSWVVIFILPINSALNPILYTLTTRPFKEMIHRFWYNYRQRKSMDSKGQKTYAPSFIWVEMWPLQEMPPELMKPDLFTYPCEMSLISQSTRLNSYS
#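 HEK293 cells stably expressing RXFP1, treated 30 min at 37C with compounds plus PDE4 inhibitor Ro 20174; cAMP measured by HTRF TR-FRET. Normalized to buffer and 29 nM porcine relaxin; EC50 by Hill fit.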
# gsp ag – gsp mutant agonism. Potency, µM (titrated, usually from 76.9 µM), inactives show at the highest dose activation (cAMP increase), most hits filed as activators. gsp mutant cells, cAMP HTRF, 30 min. 340,000 compounds, 0.13% hits. AID 624287; active = well fitted activation curve with a large enough effect; inconclusive = small, poorly fitted or top-dose-only effect, or another doubt; inactive = no such curve, though single readings can be large or run the other way; cell line not stated here;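 also: phosphodiesterase inhibitor Ro 20-1724 added with compounds to block cAMP breakdown; potency is read from the fitted curve at half-maximal effect; nearly all actives have a fitted effect of over 60% in size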
#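 Cells in DMEM/10% FBS with G418 were pretreated with compounds in DMSO plus […] (300 uM stock) for 30 min at 37C. cAMP was measured by HTRF (cAMP-d2 plus anti-cAMP antibody-K) after 30 min at room temperature.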
# RXFP1 antagonist – RXFP1 (human) relaxin receptor antagonism. AID 1259400. activity change, negative = inhibition, % at 57.5 µM. Q9HBX9. HEK293-RXFP1, relaxin-stimulated cAMP HTRF, 30 min; hits give low values. 350,000 compounds, 0.59% hits;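 active = activity change of -60% or lower, but not beyond a set lower limit; inconclusive = change between -60% and -40%, or beyond the set limit; inactive = change above -40%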; also: % is scaled to controls: 0 for no effect and ±100 for the full control effect
# An asterisk follows results filed as active; i = inactive; ? = inconclusive; / = no result shown; [ ] = remark or other dose.
SMILES,gsp antag,pAkt inh,RXFP1 ag,gsp ag,RXFP1 antagonist
Cc1cc(CNC(=O)COc2ccccc2)c2ccccc2n1,2.2%,i,0.2%,3.7%[15.4 µM],10.9
CNC(=O)c1cc2ncc(C(F)(F)F)cc2s1,0.0%,i,4.7%,?,-82.4*
Cc1ccc(OCC(=O)NNc2c3ccccc3nc3ccccc23)cc1,28.2µM*,i,0.8%,0.5%,-67.4*
O=C(NC(=S)Nc1ccccc1)c1ccc(Br)o1,-7.8%,i,0.7%,-28.7%,-16.1
O=c1c2c(n3cnnc3n1-c1ccccc1)-c1ccccc1CC21CCCCC1,?,-113.7%*,2.8%,24.2%,0.5
Cn1cc(S(=O)(=O)N2CCCC2)cc1C(=O)Nc1ccc(C(F)(F)F)cc1,/,/,-1.8%,/,8.6
COc1ccccc1-n1cnnc1SCC(=O)NCc1cccs1,0.5%,-110.9%*,0.1%,-4.3%,-11.7
Cc1nc([N+](=O)[O-])cn1-c1ccc([N+](=O)[O-])cc1,/,/,/,/,1.7
COc1ccccc1C1CCN(c2cc(O)ccc2[N+](=O)[O-])CC1,31.6µM*,i,-2.1%,-6.3%[15.4 µM],-11.5
O=C1CC(c2ccc(Br)cc2)c2c(ccc3ccccc23)N1 (centres undefined),/,/,2.0%,/,?
O=C(Nc1ccc2oc(-c3cccnc3)nc2c1)c1ccc(-c2cccc(OC(F)(F)F)c2)o1,/,/,0.1%,/,-13.9
O=C(CSc1nnc(-c2ccccn2)n1Cc1ccco1)c1ccc(Cl)cc1,-4.5%,-109.8%*,3.9%,0.9%,-10.5
CC1(C)O[C@@H]2[C@H](O1)[C@@H](COS(=O)(=O)O)O[C@H]2n1cnc2c(N)ncnc21,/,/,15.8µM*,/,/
COc1ccccc1NC(=O)c1nc(S(=O)(=O)Cc2ccccc2)ncc1Cl,-7.0%,i,1.7%,8.1%[15.4 µM],?
O=c1c2ccccc2nc(COc2ccccc2)n1/N=C/c1c[nH]c2ccccc12,-6.2%,i,0.1%,4.5%,/
COc1ccc(-c2sc3ccccc3c2/C=C/c2ccncc2)cc1,11.2µM*,i,/,/,/
COc1cc(-c2cc(OC)c3c(C)oc(C)c3c(=O)c2)ccc1OC(=O)c1ccccc1C,/,/,-2.7%,/,-65.2*
CCC(=O)OCCNc1cc(Sc2nccn2C)c2nonc2c1[N+](=O)[O-],-20.1%,i,5.6%,-24.5%,-90.1*
CCOC(=O)C(=O)Nc1sc(C(=O)N2CCOCC2)c(C)c1C#N,5.1%,i,-1.0%,-19.4%[15.4 µM],-30.6
Cc1ccc(C)c(N2CCN(C(=O)CN3C(=O)COc4ccc(S(=O)(=O)N5CCC(C)CC5)cc43)CC2)c1,/,/,4.8%,/,/
O=C1CC(N2CCN(c3nc4ccccc4s3)CC2)C(=O)N1Cc1cccs1 (centres undefined),1.8%[15.4 µM],-142.9%*,0.0%,-5.1%,-9.7
O=C(Nc1ccc2oc(-c3ccc(F)cc3)nc2c1)c1ccccc1F,2.3%,?,14.2%,?,28.2
O=C(Nc1ccc(F)c(Cl)c1)Nc1csc2ccccc12,35.5µM*,i,0.0%,8.2%[15.4 µM],-39.6
Cc1ccc(C)c(Cn2nnc3c(=O)[nH]c(C4CCCN(C(=O)CC(C)C)C4)nc32)c1 (centres undefined),-9.6%,i,2.3%,12.9%,1.5
N#CCCn1nc(-c2ccc(Br)cc2)cc1Nc1ccccc1NC(=O)C(F)(F)F,31.6µM*,i,1.6%,18.7%[15.4 µM],-12.3
SMILES,gsp antag,pAkt inh,RXFP1 ag,gsp ag,RXFP1 antagonist
O=C(/C=C/c1ccccc1)/C=C/c1ccccc1,19.7%,i,6.1%,0.3%,-66.9*
CCN(CC)CCCNC(=O)c1[nH]c(C)c(C(=O)NC2CCCCC2)c1C,0.9%,-83.2%*,0.2%,?,-1.5
Cn1nc(-c2ccc(Cl)cc2)nc2c(=O)n(C)c(=O)nc1-2,/,/,4.47µM*,/,/
CCCCn1c(SCC(=O)Nc2cc(C)on2)nc2ccsc2c1=O,27.5%,-101.2%*,?,9.8%,0.1
Cc1ccccc1Cn1c(SCc2ccc(C(=O)NC(C)c3ccccc3)cc2)nc2ccncc21 (centres undefined),/,/,-0.5%,/,-5.0
O=C(Nc1cccc2c(=O)cc(-c3nn[nH]n3)oc12)c1ccc(OCCCCc2ccccc2)cc1,/,/,/,/,-29.0
CCc1ccc(CN2CCCC(C(=O)Nc3ccccc3-c3ccc(OC)cc3)C2)o1 (centres undefined),-3.9%,i,0.4%,-29.4%,-77.1*
Cc1nc2ccccc2c2c1CC(C)S2 (centres undefined),0.6%,i,8.2%,8.91µM*,14.3
Cc1ccc(-c2c(C(=O)N3CCN(c4cccc(C)c4)C(C)C3)oc(=O)c3ccccc23)cc1 (centres undefined),/,/,0.1%,/,/
CC12CCC(C(=O)N(CSC(=S)N/N=C\c3ccccc3Cl)C1=O)C2(C)C (centres undefined),-13.3%,i,-0.1%,0.1%[15.4 µM],-64.7*
COc1cccc(CN(C(=O)c2oc3ccc(Br)cc3c2C)C2CCS(=O)(=O)C2)c1 (centres undefined),/,/,0.5%,/,-4.4
Cc1ccc(C(=O)Nc2ccon2)cc1S(=O)(=O)N1CCCCCC1,7.0%,i,1.0%,17.5%,5.6
O=C1CC(c2cccc([N+](=O)[O-])c2)c2c(ccc3ccccc23)N1 (centres undefined),39.8µM*,i,-0.2%,7.6%,-7.3
CN(C(=O)CSc1ncnc2sc3c(c12)CCCC3)C1CCS(=O)(=O)C1 (centres undefined),-4.3%,i,/,11.2µM*,11.9
CCOc1ccc(S(=O)(=O)Nc2cc(SCC(=O)O)c(O)c3ccccc23)cc1,5.1%,i,0.4%,-17.2%,-29.5
OC(COC(c1ccccc1)c1ccccc1)CN1CCc2ccccc2C1 (centres undefined),-2.6%,i,-0.1%,-20.5%,-17.9
COc1ccc(NC(=O)CCCCn2c(=O)[nH]c3ccccc3c2=O)cc1,12.9%,i,0.4%,-46.8%,0.4
COc1cccc(OCCCCCCN2CCOCC2)c1,7.7%,/,0.5%,-15.1%,-10.5
Cc1ccc(CN(Cc2ccco2)C(=O)COc2cccc(C)c2C)o1,/,/,-0.1%,/,-96.1*
CCOC(=O)c1c(NC(=S)NCCc2ccccc2)sc2c1CC(C(C)C)OC2 (centres undefined),-6.4%,i,-0.2%,29.2%,15.2
Cc1nc(SCc2nc3ccccc3[nH]2)c2oc3ccccc3c2n1,6.1%,i,7.6%,-0.7%,-10.0
COC(=O)CS(=O)(=O)c1nc2ccccc2nc1N1CCCCC1,/,/,3.6%,/,/
N=c1c2c(-c3ccccc3)c(-c3ccccc3)n(Cc3ccco3)c2ncn1Cc1ccco1,3.8%,i,2.1%,5.0%,-102.3*
Cc1ccc(C)c(CNC(=O)c2ccc3c(c2)nc2n3CCCCC2)c1,/,/,7.3%,/,-22.1
CC(=O)c1ccc(NC(=O)CSc2nccn2Cc2ccco2)cc1,/,/,1.5%,/,0.6
CC(=O)c1cccc(NC(=O)c2ccc(-n3c(C)nnc3C)cc2)c1,/,/,-1.4%,/,-3.3
COCCNC(=S)N(CCCN(C)C)Cc1cc2cc3c(cc2[nH]c1=O)OCCO3,50.1µM*,i,0.0%,?,-0.5
O=C(c1ccccc1O)N1N=C(c2ccccc2)CC1(O)C(F)(F)F (centres undefined),1.4%,i,-0.6%,-94.0%,-76.2*
